High-throughput results: PubChem BioAssay, National Center for Advancing Translational Sciences (NCATS)
D2 ag-1: agonists of human D2 dopamine receptor. AID 485358. hit rate 0.53% among 340,000. HEK293 T-REx D2 cells, calcium flux agonist mode. P14416. activation, % at 2 µM;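 active = activation over 3 SD above normal in the single-dose calcium agonist read, cut at about 30% in these data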
Target sequence (P14416 whole entry, looked up): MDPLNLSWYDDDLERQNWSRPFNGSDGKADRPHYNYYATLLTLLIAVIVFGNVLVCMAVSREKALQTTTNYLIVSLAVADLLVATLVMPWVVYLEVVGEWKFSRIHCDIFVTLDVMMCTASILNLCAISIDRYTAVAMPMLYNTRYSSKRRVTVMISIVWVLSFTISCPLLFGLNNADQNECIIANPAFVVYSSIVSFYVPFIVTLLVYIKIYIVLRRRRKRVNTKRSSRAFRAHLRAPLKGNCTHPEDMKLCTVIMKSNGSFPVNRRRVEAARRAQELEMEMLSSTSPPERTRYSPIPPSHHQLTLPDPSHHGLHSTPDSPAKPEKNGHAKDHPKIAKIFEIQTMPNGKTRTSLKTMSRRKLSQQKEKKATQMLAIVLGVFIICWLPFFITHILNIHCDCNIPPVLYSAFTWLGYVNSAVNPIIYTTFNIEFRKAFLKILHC
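Tetracycline-induced HEK293 Trex cells with D2 receptor force-coupled to calcium signaling, plated overnight at 30 C and loaded with no-wash calcium dye. Calcium flux read kinetically for 180 s after compound addition; responses flag agonists.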
D2 PAM-1: D2 dopamine receptor (human) potentiation | hit rate 0.34% among 340,000 | potentiation, % at 10 µM | P14416 | HEK293 T-REx D2, calcium flux, EC20 dopamine potentiation;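 active = potentiation over 3 SD above the plate norm, cut at about 30% in these data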
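Primary screen. Calcium kinetics in induced HEK293 T-REx D2 cells: compound pre-addition 180 s, EC20 dopamine, 180 s more.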
D2 PAM-2: human D2 receptor positive allosteric modulation; potentiation, % (no concentration beside the values); DiscoveRx D2 beta-arrestin cells, luminescence, 90 min; 100% = 57 uM dopamine signal; hit rate 0.23% among 360,000; AID 624464; in the data active = potentiation above about 50%; inconclusive = mostly about 30% to 49%
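PathHunter D2 cells, attached overnight at 37 deg C, received compound in DMSO plus dopamine at EC20 (50 nM final) for 90 min at 37 deg C. Beta-arrestin recruitment was read as luminescence after 1 h with detection reagent at ambient temperature.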
D2 antagonist: D2 dopamine receptor (human) antagonism | hit rate 2% among 340,000 | inhibition, % at 10 µM | HEK293 TREx D2 cells, calcium flux, dopamine EC80 | AID 485344 | P14416; in the data active = inhibition above about 30%; inactive = below that, where a call was filed
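HEK293 T-REx D2 cells, tet-induced, calcium dye no-wash. Cpd pintool add, 180 s kinetic, then EC80 DA, 180 s kinetic. Ca flux read.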
B2AR arrestin: agonists driving beta-arrestin recruitment to human beta2-adrenergic receptor; AID 492947; beta-arrestin recruitment to beta2AR, cell-based reporter; P07550; hit rate 0.02% among 330,000; Potency, µM (top dose mostly 46.1 µM), actives largely listed as activators; also: nearly all actives have a fitted effect of over 65% in size
D2 ag-2: human D2 receptor agonism in beta-arrestin assay; DiscoveRx PathHunter D2 beta-arrestin, luminescence, 90 min; 100% = 57 uM dopamine signal; P14416; activation, % (no concentration beside the values); hit rate 0.084% among 360,000; in the data active = activation above about 40%; inconclusive = between about 15% and that limit
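DiscoveRx PathHunter D2 beta-arrestin cells (2,100/well) attached overnight, then compound-stimulated 90 min at 37 C in HBSS/10 mM HEPES/0.1% Tween-20 buffer; beta-galactosidase complementation read by luminescence after 1 h at ambient temperature. Dopamine 57 uM final (EC100) as control.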
D3 arrestin ag: D3 receptor agonism confirmed, beta-arrestin readout | Potency, µM (series often up to 76.9 µM), actives largely listed as activators | hit rate 4% among 2,300 | shares compounds with D2 ag-1 | DiscoveRx D3 beta-arrestin cells, luminescence, 90 min; also: nearly all actives have a fitted effect of over 70% in size
D2 ag-3: counter-screen for D3 agonists: human D2 dopamine receptor agonism | shares compounds with D2 ag-1 | DiscoveRx PathHunter D2 beta-arrestin, luminescence, 90 min; response scale: percent relative to full dopamine signal | Potency, µM (highest dose often 76.9 µM), actives largely listed as activators | hit rate 5.9% among 2,300; also: nearly all actives have a fitted effect of over 70% in size
A number is an active result. Only some compounds are listed: those with a hit (about 2.4% of all), similar ones and a draw of the others. Unless noted, calls follow the shape of the dose curve; as a rule, active = well fitted activation curve with a large enough effect; inconclusive = small, poorly fitted or top-dose-only effect; inactive = flat fitted curve, though single readings scatter.

CCOC(=O)N1CCN(Cc2ccc(OCC(O)CN3CCCCC3)cc2)CC1 (centres undefined) was read as D2 ag-1 63, D2 PAM-1 inactive, D2 PAM-2 inactive, D2 antagonist 51, B2AR arrestin inactive, D2 ag-2 inconclusive, D3 arrestin ag inactive and D2 ag-3 inconclusive.
`Cc1cccc(Cn2ccc(N)n2)c1` gave D2 ag-1 inactive, D2 PAM-1 inactive, D2 PAM-2 inactive, D2 antagonist inactive, B2AR arrestin inactive and D2 ag-2 inactive.
`O=C(CN1CCN(S(=O)(=O)c2ccc(Cl)cc2)CC1)NCc1cccs1` gave D2 PAM-2 inactive, B2AR arrestin inactive and D2 ag-2 inactive.
Nc1nc(CN2CCN(c3ccccn3)CC2)nc(Nc2ccc(F)cc2)n1 was read as D2 ag-1 74, D2 PAM-1 inactive, D2 PAM-2 inactive, D2 antagonist 73, B2AR arrestin inactive, D2 ag-2 inconclusive, D3 arrestin ag inactive and D2 ag-3 inconclusive.
Screening O=C1c2ccccc2-c2nc3ccccc3n21 returned D2 ag-1 inactive, D2 PAM-1 35, D2 PAM-2 inactive, D2 antagonist inactive, B2AR arrestin inactive and D2 ag-2 inactive.
Screening O=C(NCCc1ccccc1)C1COc2ccccc2O1 (centres undefined) returned D2 ag-1 inactive, D2 PAM-1 inactive, D2 PAM-2 inactive, D2 antagonist inactive, B2AR arrestin inactive and D2 ag-2 inactive.
Fc1cccc(Cc2noc(CN3CCOCC3)n2)c1 was read as D2 ag-1 inactive, D2 PAM-1 inactive, D2 PAM-2 inactive, D2 antagonist inactive, B2AR arrestin inactive and D2 ag-2 inactive.
CC1(C)CC(NCCN2CCN(C3=CC(=C(C#N)C#N)CC(C)(C)C3)CC2)=CC(=C(C#N)C#N)C1 was read as D2 ag-1 inactive, D2 PAM-1 inactive, D2 PAM-2 inactive, D2 antagonist inactive, B2AR arrestin inactive and D2 ag-2 inactive.
Screening Cn1cc(CC(=O)NCc2ccc(F)cc2)c2ccccc21 returned D2 ag-1 inactive, D2 PAM-1 inactive, D2 PAM-2 inactive, D2 antagonist inactive, B2AR arrestin inactive and D2 ag-2 inactive.
COc1cccc2cc(C(=O)NCc3ccccn3)c(=O)oc12 was read as D2 ag-1 inactive, D2 PAM-1 inactive, D2 PAM-2 inactive, D2 antagonist 44, B2AR arrestin inactive and D2 ag-2 inactive.
`Cc1ccc(Nc2nc(N)nc(CN3CCN(c4ccccc4)CC3)n2)cc1Cl` gave D2 PAM-2 102, B2AR arrestin inactive, D2 ag-2 inconclusive, D3 arrestin ag inactive and D2 ag-3 20µM.
COc1cccc(C(C)NC(=O)Nc2ccccc2Cl)c1 (centres undefined) was read as D2 ag-1 inactive, D2 PAM-1 inactive, D2 PAM-2 inactive, D2 antagonist inactive, B2AR arrestin inactive, D2 ag-2 inactive, D3 arrestin ag inactive and D2 ag-3 inactive.
`CCc1ccc2c(CN3CCC(C(=O)OC)CC3)cc(=O)oc2c1` gave D2 ag-1 106, D2 PAM-1 inactive, D2 PAM-2 inactive, D2 antagonist 106, B2AR arrestin inactive, D2 ag-2 66, D3 arrestin ag 4µM and D2 ag-3 8.9µM.
Nc1nc2ccccc2n1/N=C/c1ccc([N+](=O)[O-])s1 was read as D2 ag-1 inactive, D2 PAM-1 inactive, D2 PAM-2 inactive, D2 antagonist inactive, B2AR arrestin inactive, D2 ag-2 inactive, D3 arrestin ag inconclusive and D2 ag-3 inactive.
For CC(=O)c1ccc(NC(=O)CN2CCN(c3ncccn3)CC2)cc1 the results were D2 ag-1 74, D2 PAM-1 inactive, D2 PAM-2 inactive, D2 antagonist 77, B2AR arrestin inactive, D2 ag-2 47, D3 arrestin ag inconclusive and D2 ag-3 inconclusive.
